Reference: PubChem BioAssay AID463173 (ICCB-Longwood Screening Facility, Harvard Medical School, 2010)
Out of some 52,000 compounds screened, about 4,300 (8.3%) were called active. No stated cut-off is given here; in the data, active means survival mostly below about 52% (no sharp cut-off); inactive means mostly above about 56%. Many of the other results were omitted from the sample, so actives are more common in it than they were.

test system: DeltatarO mutant; assay: S. aureus survival, RN4220 and DeltatarO strains – OD600, teichoic acid synthesis inhibitors, primary screen (AID 463173); conditions: S. aureus RN4220 wild type/DeltatarO growth, OD600, 18 h, active compounds read low, screened at 18.75 µg/mL (by protocol)

Compound | survival
COc1cccc(CNC(=O)c2[nH]c3cc(C)ccc3c2Sc2ccccc2)c1 | 83% (inactive)
COc1cc2nc(C3CCC3)n(NC(=O)c3ccco3)c(=O)c2cc1OC | 82% (inactive)
Cc1nn(C(=O)c2ccccc2)c2c1C(=O)CC(C)(C)C2 | 74% (inactive)
Cc1ccc2nc(NC(=O)c3cc(=O)c4cc(C)c(C)cc4o3)sc2c1 | 54% (inactive)
COc1cc(NC(=O)CN2C(=O)C(c3ccc(C)cc3)=NC23CCCCCC3)cc(OC)c1 | 83% (inactive)
CCCOc1ccc(Oc2nc(NCC(C)C)nc(N3CCOCC3)n2)nn1 | 74% (inactive)
Cc1cccc(N2CCN(c3ncnc4onc(C)c34)CC2C)c1 (configuration not stated) | 77% (inactive)
CCn1c(=O)c(=O)n(CC)c2cc(N3CCCCC3)c(NC(=O)c3ccccc3OC)cc21 | 91% (inactive)
Cc1ccc(NC2OC(=O)c3ccccc32)cc1 (configuration not stated) | 31% (active)
Cc1cc(C)cc(N(CC(=O)Nc2c(C)cc(C)cc2C)S(=O)(=O)c2c(C)nn(C)c2C)c1 | -5% (active)
COc1cc(NC(=O)CCc2c(C)nn(-c3ccc(N4CCCCC4)nn3)c2C)cc(OC)c1OC | 95% (inactive)
COCc1[nH]nc2c1C(c1ccc(F)c(F)c1)C(C#N)=C(N)O2 (configuration not stated) | 74% (inactive)
CCCSc1nc(=O)c2c(n1C)NC(=O)CC2c1cccc(F)c1F (configuration not stated) | 54% (active)
COc1ccccc1C(=O)CC1(O)C(=O)N(CC(N)=O)c2ccccc21 (configuration not stated) | 61% (inactive)
COc1ccc(CCNC(=O)c2ccc3c(c2)CCN3S(=O)(=O)c2ccc(C)cc2)cc1OC | 50% (inactive)
CCc1ccccc1NC(=O)Cn1nc2c3cc(F)ccc3n(Cc3cccc(C)c3)cc-2c1=O | 84% (inactive)
CCN(CC)S(=O)(=O)c1ccc2c(c1)nc(CN(C)C(=O)Nc1ccc(C)c(Cl)c1)n2C | 86% (inactive)
CCOC(=O)Cn1c(=O)sc2ccccc21 | 94% (inactive)
O=C(NCCCN1CCN(c2ccc(F)cc2)CC1)c1cc2c(s1)-c1ccccc1OC2 | 55% (active)
CCN(C(=O)c1cc2c(Cl)nc3ccccc3c2s1)c1cccc(Cl)c1 | 60% (inactive)
CC(C)(C)c1ccc(CSc2n[nH]c(=O)[nH]c2=O)cc1 | 98% (inactive)
Cn1c(/C(C#N)=C/c2ccccc2Br)nc2ccccc21 | 79% (inactive)
CC(=O)NC1CCN(C(=O)Nc2ccccc2)CC1 | 91% (inactive)
Cc1ccc(CNc2ncnc3c2c(-c2ccccc2)cn3-c2ccccc2)cc1 | 90% (inactive)
Cc1cccc(C(=O)Nc2ccc3nc(SCC(=O)N4CCCC4)sc3c2)c1 | 58% (inactive)

Compound | survival
COc1ccc(-c2cc(C(F)(F)F)nc(SCCC(=O)Nc3ccc(OC)c(OC)c3)n2)cc1 | 40% (active)
COc1ccc(NC(=O)Nc2nnc(C)s2)cc1 | 91% (inactive)
CCOC(=O)c1[nH]c(C)c(C(=O)NCc2ccc(F)cc2)c1C | 79% (inactive)
O=C(O)c1cc(NC2(c3ccccc3)C(=O)c3ccccc3C2=O)ccc1Cl | 87% (inactive)
O=C(NCc1ccco1)C(Sc1ccccc1)c1ccccc1 (configuration not stated) | 101% (inactive)
CN(C)c1ccc(-c2cc(-c3ccccc3)c(C#N)c(N)n2)cc1 | 105% (inactive)
CCc1ccccc1NC(=O)C1CCCN(S(=O)(=O)c2ccc3[nH]c(=O)ccc3c2)C1 (configuration not stated) | 88% (inactive)
COc1ccc(NC(=O)c2ccccc2NC(=O)c2ccco2)cc1 | 74% (inactive)
COc1ccc(Cl)cc1NC(=O)CSc1nc2ccccc2nc1N1CCCCC1 | 27% (active)
COc1cc(C(=O)NCCc2sc(-c3ccc(C)cc3)nc2C)cc(OC)c1OC | 80% (inactive)
Cc1cn(C)c(CC(=O)NCc2cccc(Cl)c2)c1C(=O)O | 20% (active)
CCn1cc(C(=O)OCC(=O)Nc2ccc(C)c(Cl)c2)c(=O)c2ccc(C)nc21 | 63% (active)
Cc1c(Cl)cccc1NC(=O)c1ccc2c(c1)nnn2C1CCCC1 | 108% (inactive)
COc1ccc(C(=O)/C=C/c2cn(CC(O)CN(CC(C)C)CC(C)C)c3ccccc23)cc1 (configuration not stated) | 58% (inactive)
CCCn1c(=O)n(-c2ccccc2Cl)c(=O)c2sc3ccccc3c21 | 95% (inactive)
CCCCOC(=O)Cc1c(C)[nH]c(=O)[nH]c1=O | 114% (inactive)
O=c1c2ccccc2n(Cc2ccccc2F)c(=O)n1-c1cccc(F)c1 | 68% (inactive)
Cc1ccccc1C(=O)n1nc(-c2cccnc2)nc1NCc1ccc(F)cc1 | 48% (inactive)
CCOC(=O)c1cc2ccccc2[nH]c1=O | 82% (inactive)
COc1ccc(CNC(=O)c2ccc3nc(CCc4ccccc4)oc3c2)cc1OC | 79% (inactive)
CCc1ccc(NC(=O)Cn2nc(SC)c(S(=O)(=O)c3ccc(OC)cc3)c2N)cc1 | 118% (inactive)
COc1ccc2nc(N3CCN(C(=O)c4ccco4)CC3)sc2c1 | 88% (inactive)
Cc1c(NC(=O)c2cc(=O)c3ccccc3o2)c(=O)n(-c2ccccc2)n1C | 67% (inactive)
COc1ccc(C(=O)n2nc(-c3ccc(Cl)cc3)nc2NCc2ccco2)cc1 | 115% (inactive)
COc1cc(NC(=O)N2CCc3c(sc4c3CCCC4)C2c2ccccc2)cc(OC)c1OC (configuration not stated) | 103% (inactive)

Compound | survival
CNC(=O)COc1ccc(NC(=O)CCn2nc(-c3ccc(C)cc3)c3ccccc3c2=O)cc1 | 73% (inactive)
COc1ccccc1NC(=O)c1c(NC(=O)c2cccs2)sc2c1CCC(C(C)(C)C)C2 (configuration not stated) | 139% (inactive)
CC1=C(C(=O)Nc2ccc(Cl)cc2)C(c2cccs2)n2nc(SCc3cccc(Cl)c3)nc2N1 (configuration not stated) | 89% (inactive)
CCCOc1ccc(C(=O)Nc2cc(-c3nc4cc(C)cc(C)c4o3)ccc2C)cc1 | 85% (inactive)
COc1ccc(NC(=O)C2=C(C)Nc3nc(SCc4ccccc4C)nn3C2c2ccc(Br)cc2)cc1 (configuration not stated) | 80% (inactive)
CCN(CC)C(=O)C1CCCN(c2ncnc3onc(C)c23)C1 (configuration not stated) | 99% (inactive)
Cc1nn(-c2ccc(N3CCOCC3)nn2)c(C)c1CCC(=O)NCc1ccc(Cl)cc1 | 107% (inactive)
O=C(Nc1cc2c(cc1C(=O)c1ccccc1)OCCO2)c1ccc(Br)cc1 | 82% (inactive)
Cc1cc(C)cc(-n2ccn(Cc3ccc(F)cc3)c(=O)c2=O)c1 | 71% (inactive)
CCn1cc(S(=O)(=O)c2ccc(C)cc2)c(=O)c2cc(F)c(N3CCCCCC3)cc21 | 90% (inactive)
COc1ccc(Cl)cc1NC(=O)CSc1nnc(C)n2c1cc1sccc12 | 68% (inactive)
CCOc1ccc(CCNC(=O)CCCn2c(=O)c3cccn3c3ccccc32)cc1 | 72% (inactive)
O=C(c1cnc2c(c1)COc1ccc(Cl)cc1-2)c1ccccc1O | 105% (inactive)
CN(Cc1ccccc1)c1ccc(-c2nc(-c3ccccc3)no2)cc1[N+](=O)[O-] | 69% (inactive)
CC[n+]1c(C)sc2sc3ccccc3c21 | 68% (inactive)
CCCCNC(=O)CN1CCN(c2ncc(NC(=O)c3ccc(Cl)cc3)cc2C(=O)O)CC1 | 94% (inactive)
Cc1nc(SCC(=O)Nc2ccc(C)c(Cl)c2)cc(-c2ccccc2)n1 | 46% (inactive)
CCOc1cc(C(=O)Nc2cccc3cccnc23)cc(OCC)c1OCC | 10% (active)
N#Cc1ccc(-c2cccs2)nc1SCc1ccc(Cl)cc1Cl | 74% (inactive)
Cc1cc(N2CCC(C)CC2)nc2ccc(NC(=O)/C=C/c3cccc(Cl)c3)cc12 | 53% (active)
O=[N+]([O-])c1cc(-c2nc(-c3ccncc3)no2)ccc1NCc1ccccc1 | 109% (inactive)
Cc1ccc(NC(=O)Cn2c(=O)n(CC(=O)NCCc3ccccc3)c(=O)c3ccccc32)cc1C | 67% (inactive)
CCOC(=O)c1cnc2c(ccc3ccccc32)c1Nc1ccc(OC)cc1OC | 8% (active)
Cc1ccc(-c2nn3c(C)nnc3c3ccccc23)cc1S(=O)(=O)NC(C)(C)CO | 74% (inactive)
CN1C(=O)CC(NCCc2ccc(S(N)(=O)=O)cc2)C1=O (configuration not stated) | 72% (inactive)

Compound | survival
CCC(Cn1nnc2ccccc2c1=O)NC(=O)Nc1cc(Cl)ccc1OC (configuration not stated) | 71% (inactive)
CCOc1ccc(-n2cc(-c3ccccc3)c3c(NC4CCCC4)ncnc32)cc1 | 104% (inactive)
O=C(c1ccc(CS(=O)c2ccccc2Cl)o1)N1CCN(c2cccc(C(F)(F)F)c2)CC1 (configuration not stated) | 60% (inactive)
CCOC(=O)CSc1nc2sc3c(c2c(=O)n1-c1ccccc1)CCC(C(C)(C)C)C3 (configuration not stated) | 58% (inactive)
Cn1c(=O)c2c(nc(N3CCOCC3)n2Cc2ccccc2Cl)n(C)c1=O | 46% (active)
COc1ccc(N2CCN(C(=O)c3ccc4nc(N5CCC(C)CC5)sc4c3)CC2)cc1 | 84% (inactive)
CC1CCN(S(=O)(=O)c2ccc3c(ccn3CC(=O)NCc3ccccc3F)c2)CC1 | 54% (inactive)
CC(=O)c1cccc(NC(=O)c2nc(-c3ccccc3)n(-c3cccc(Cl)c3)n2)c1 | 68% (inactive)
Cc1ccc(-c2cc(C(=O)NCc3cnn(C)c3C)c3cc(Br)ccc3n2)cc1 | 36% (active)
O=C(Nc1ccc2oc(-c3cccnc3)nc2c1)c1ccc(-c2ccc(Cl)cc2)o1 | 73% (inactive)
COc1cc2c(=O)n(CCC(=O)NCC3CCCO3)c(=O)n(CC(=O)Nc3ccc(C)cc3)c2cc1OC (configuration not stated) | 92% (inactive)
COc1ccc(-c2nn(-c3ccccc3)cc2C(=O)Nc2ccccc2OC)cc1 | -2% (active)
Cc1ccc(NC(=O)Cn2ccn(-c3ccccc3)c(=O)c2=O)cc1 | 56% (active)
Cc1cc(Nc2ccccc2C)n2nc(Cc3ccc(Cl)cc3)nc2n1 | 64% (inactive)
COc1ccc(C)cc1NC(=O)c1cc(S(=O)(=O)N2CCC(C)CC2)ccc1F | 98% (inactive)
Cc1ccccc1Cn1c2ccccc2c2cnn(CC(=O)N3CCC(C)CC3)c(=O)c21 | 41% (inactive)
Cc1ccc(Nc2c(-c3cc(Br)ccc3F)nc3cc(C)ccn23)cc1 | 32% (active)
CC(C)(C)c1ccc(OCc2nc3ccccc3n2CCOc2ccccc2)cc1 | 10% (active)
CCn1c(SCc2ccccc2F)nc(=O)c2c(C(=O)OC)cc(C3CC3)nc21 | 52% (active)
Cc1ccc(Sc2c(C)nn(C(=O)COc3ccccc3Br)c2C)cc1 | 88% (inactive)
CC(C)(C)c1ccc(-c2nc(SCC(=O)Nc3ccc(Cl)cc3)[nH]c(=O)c2C#N)cc1 | -2% (active)
Cc1nn(-c2ccccc2)c(=O)c2ccccc12 | 92% (inactive)
